According to PubChem BioAssay (NCATS):
Where “and” joins values, the source holds several entries; their conditions need not be identical. Equal entries are not always repeated. Records with an inconclusive call do not appear. A number with no mark means an inactive call. Calls of active or inactive are those of the source. Unless noted, the call rests on the fitted dose curve; in most records, active means well fitted curve in either direction with a large enough effect (not every such curve was filed as active); inconclusive means small, poorly fitted or top-dose-only effect, or another doubt; inactive means flat fitted curve, though single readings scatter.

System: not listed separately
Assay: AP1 Signaling Pathway (AID 357); further: on the % scale 0 is the no-effect control and ±100 the full control effect
Conditions: ME-180 AP-1-bla reporter, EGF-induced, beta-lactamase ratio, 5 h; at 17.2 µM (top of the series)
How it was run: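 ME-180 cells with beta-lactamase reporter under AP-1 response element, stimulated with EC50 EGF; compounds tested in titration series, 5 h at 37 °C. CCF4 substrate added 2.5 h at room temperature; 460/530 nm emission ratio gave %activity and AC50.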

Compound | activity change, negative = inhibition
CC(C)N=C(N)/N=C(\N)Nc1ccc(Cl)cc1 | -0.245%
C[C@H]1C[C@H]2[C@@H]3CCC4=CC(=O)C=C[C@]4(C)[C@@]3(Cl)[C@@H](O)C[C@]2(C)[C@@]1(O)C(=O)CO | -9.37%
O=C(COc1ccc(Cl)cc1)N1CCN(Cc2ccc3c(c2)OCO3)CC1 | -14.6%
CC(C)(C(=O)c1cccnc1)c1cccnc1 | 1.77%
CC1(C)O[C@@H]2C[C@H]3[C@@H]4C[C@H](F)C5=CC(=O)CC[C@]5(C)[C@H]4[C@@H](O)C[C@]3(C)[C@]2(C(=O)CO)O1 | -0.38%
COc1c2occc2c(OC)c2c(=O)cc(C)oc12 | 4.61% and -2.27%
CCC(C(=O)OCCN(CC)CC)c1ccccc1 (configuration not stated) | 1.42%
C[C@H](O)C(=O)Nc1c(I)c(C(=O)NC(CO)CO)c(I)c(C(=O)NC(CO)CO)c1I | 11.2%
CC(CCc1ccccc1)NCC(O)c1ccc(O)c(C(N)=O)c1 (configuration not stated) | 5.69%
NCCc1ccn[nH]1 | 2.73%
O=C(OCCOCCO)c1ccccc1Nc1cccc(C(F)(F)F)c1 | -27.7%
CCN1CCC[C@H]1CNC(=O)c1c(OC)ccc(Br)c1OC | -5.77%
CC(=O)O[C@]1(C(C)=O)CC[C@H]2[C@@H]3C[C@H](C)C4=CC(=O)CC[C@]4(C)[C@H]3CC[C@@]21C | 15.9%
CCN(CCCc1ccccc1)CCCc1ccccc1 | 18.6% and 13.2%
COc1c(C)c2c(c(O)c1C/C=C(\C)CCC(=O)O)C(=O)OC2 | 6.58%

Same assay, conditions: ME-180 (cervical carcinoma) AP-1-bla reporter, EGF-induced, beta-lactamase ratio, 5 h; at 38 µM (top of the series)

Compound | activity change, negative = inhibition
O=C(O)c1cc2cc(Cc3cccnc3)ccc2o1 | -4.5%
CC(C)COC(=O)OCN1C(=O)CN(CCN2CC(=O)N(COC(=O)OCC(C)C)C(=O)C2)CC1=O | 5.55%
O=C1CCC(c2ccc(-n3ccnc3)cc2)=NN1 | 14.9%
N[C@@H](Cc1cnc[nH]1)C(=O)O | 2.79%

Target: Cytochrome P450 1A2 (Homo sapiens) (UniProt P05177)
Assay: p450-cyp1a2 (AID 410; calls by dose curve; further: potency means the concentration at half of the fitted maximal effect;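 on activity change, negative = inhibition: -100% = full effect of reference inhibitor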)
Conditions: recombinant CYP1A2, luciferin-ME demethylation, luminescence; series mostly up to 25.6 µM
How it was run: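 O-Demethylation of luciferin 6' methyl ether by human CYP1A2 is monitored as luciferase luminescence. Substrate sits at Km (100uM); enzyme is 20nM. Values are scaled to 57 uM furafylline as maximal inhibition.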

Chain of Cytochrome P450 1A2 (Homo sapiens) (P05177 whole entry, looked up): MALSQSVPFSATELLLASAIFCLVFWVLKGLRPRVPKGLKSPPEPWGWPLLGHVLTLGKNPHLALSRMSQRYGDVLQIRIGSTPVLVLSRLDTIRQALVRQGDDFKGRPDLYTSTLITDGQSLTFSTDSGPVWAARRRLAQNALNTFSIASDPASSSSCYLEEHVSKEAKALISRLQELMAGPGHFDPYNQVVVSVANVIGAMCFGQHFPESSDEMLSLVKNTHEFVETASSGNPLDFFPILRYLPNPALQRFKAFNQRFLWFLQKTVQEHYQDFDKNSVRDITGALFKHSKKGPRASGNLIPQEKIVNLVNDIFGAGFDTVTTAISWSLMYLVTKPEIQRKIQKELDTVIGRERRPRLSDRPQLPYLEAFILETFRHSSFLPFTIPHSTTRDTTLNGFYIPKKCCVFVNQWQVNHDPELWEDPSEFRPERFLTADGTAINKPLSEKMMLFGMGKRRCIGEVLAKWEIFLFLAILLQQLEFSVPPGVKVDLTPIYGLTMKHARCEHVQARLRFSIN

Compound | Potency
O=C(O)c1cc2cc(Cc3cccnc3)ccc2o1 | inactive
Nc1nc2ncc(CNc3ccc(C(=O)N[C@@H](CCC(=O)O)C(=O)O)cc3)nc2c(=O)[nH]1 | inactive
Cc1ccnc(NS(=O)(=O)c2ccc(N)cc2)n1 | inactive
CCOC(=O)n1ccn(C)c1=S | 12.6 µM (active)
CCOc1ccc(Cc2nccc3cc(OCC)c(OCC)cc23)cc1OCC | 10 µM (active)
O=C(CCCN1CCC(O)(c2ccc(Br)cc2)CC1)c1ccc(F)cc1 | 5.01 µM (active)
CCN(CC)C(=O)N1CCN(C)CC1 | inactive
CC(C)COC(=O)OCN1C(=O)CN(CCN2CC(=O)N(COC(=O)OCC(C)C)C(=O)C2)CC1=O | inactive
O=C(COc1ccc(Cl)cc1)N1CCN(Cc2ccc3c(c2)OCO3)CC1 | 5.01 µM (active)
CC(C)(C(=O)c1cccnc1)c1cccnc1 | 12.6 µM (active)
COc1c2occc2c(OC)c2c(=O)cc(C)oc12 | 0.02 µM (active)
C[C@H](O)C(=O)Nc1c(I)c(C(=O)NC(CO)CO)c(I)c(C(=O)NC(CO)CO)c1I | inactive
O=C1CCC(c2ccc(-n3ccnc3)cc2)=NN1 | 0.158 µM (active)
NCCc1ccn[nH]1 | inactive
CCN1CCC[C@H]1CNC(=O)c1c(OC)ccc(Br)c1OC | inactive
N[C@@H](Cc1cnc[nH]1)C(=O)O | inactive
CCN(CCCc1ccccc1)CCCc1ccccc1 | 3.98 µM (active)
COc1c(C)c2c(c(O)c1C/C=C(\C)CCC(=O)O)C(=O)OC2 | 31.6 µM (active)

System: not listed separately
Assay: Cell Viability - BJ (AID 421; calls by dose curve;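 further: potency means the concentration at half of the fitted maximal effect; cells exposed to compound for 40 hours at 37 °C before readout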)
Conditions: BJ fibroblast viability, qHTS
How it was run: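 Cytotoxicity as drop in intracellular ATP (CellTiter-Glo, 20 min RT) after 40 hr compound exposure of BJ fibroblasts at 37 °C. Titrations scaled between DMSO and 100 uM tamoxifen, Hill-fitted for AC50.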

Compound | Potency
Oc1c(Cl)cc(Cl)cc1Sc1cc(Cl)cc(Cl)c1O | > 92 µM
CC(C)(C)CC(C)(C)c1ccc(OCCOCC[N+](C)(C)Cc2ccccc2)cc1 | 52.9 µM (active)
CC(=O)O[C@]1(C(C)=O)CC[C@H]2[C@@H]3C[C@H](C)C4=CC(=O)CC[C@]4(C)[C@H]3CC[C@@]21C | > 92 µM

System: not listed separately
Assay: Cell Viability - HepG2 (AID 433; calls by dose curve;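 further: potency means the concentration at half of the fitted maximal effect; cells exposed to compound for 40 hours; potency for ATP loss meaning cytotoxicity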)
Conditions: qHTS
How it was run: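 HepG2 hepatocellular carcinoma cells (1500/well) were treated with compounds for 40 h at 37 °C in complete medium; intracellular ATP was read by CellTiter-Glo luminescence. Data were normalized to DMSO and 100 uM tamoxifen, and AC50 came from Hill fits.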

Compound | Potency
Oc1c(Cl)cc(Cl)cc1Sc1cc(Cl)cc(Cl)c1O | 27.9 µM (active)
CC(C)(C)CC(C)(C)c1ccc(OCCOCC[N+](C)(C)Cc2ccccc2)cc1 | 57.8 µM (active)
CC(=O)O[C@]1(C(C)=O)CC[C@H]2[C@@H]3C[C@H](C)C4=CC(=O)CC[C@]4(C)[C@H]3CC[C@@]21C | > 92 µM

System: not listed separately
Assay: NFAT Signaling Pathway (AID 444);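 further: carbachol stimulus at about its EC50 of 1 µM final; on the % scale 0 is the no-effect control and ±100 the full control effect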
Conditions: Jurkat NFAT-bla M1, carbachol, beta-lactamase ratio, 5 h; at 17.2 µM (top of the series)
How it was run: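 Jurkat cells with NFAT-driven β-lactamase reporter and co-expressed M1 receptor, stimulated with carbachol (final 1 uM, ~EC50), compound titration, 5 h at 37 °C. CCF4 loaded 1 h at RT; 460/530 nm ratio gave %activity and AC50.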

Compound | activity change, negative = inhibition
Oc1c(Cl)cc(Cl)cc1Sc1cc(Cl)cc(Cl)c1O | -126% (active)
CCCCCCCCCCCCCCCC[N+](C)(C)CCN(Cc1ccc(OC)cc1)c1ncccn1 | 8.86%
C[C@]12CC[C@H]3[C@@H](CCC4=CC(=O)CC[C@@]43C)[C@@H]1CC[C@@H]2C(=O)CO | -13.6%
CCC(NC(C)C)C(O)c1ccc(O)c(O)c1 (configuration not stated) | 3%
Nc1nc2ncc(CNc3ccc(C(=O)N[C@@H](CCC(=O)O)C(=O)O)cc3)nc2c(=O)[nH]1 | 2.08%
NCCCC[C@H](N[C@@H](CCc1ccccc1)C(=O)O)C(=O)N1CCC[C@H]1C(=O)O | -2.99%
Cc1ccnc(NS(=O)(=O)c2ccc(N)cc2)n1 | 0.552%
CCOC(=O)n1ccn(C)c1=S | -13.3%
CCOc1ccc(Cc2nccc3cc(OCC)c(OCC)cc23)cc1OCC | -11.6%
O=C(CCCN1CCC(O)(c2ccc(Br)cc2)CC1)c1ccc(F)cc1 | -24.7%
CCN(CC)C(=O)N1CCN(C)CC1 | -7.87%
O=C1c2ccccc2C(=O)C1c1ccccc1 | -11.7%
CC(=O)OCC(=O)[C@@]1(O)CC[C@H]2[C@@H]3CCC4=CC(=O)C=C[C@]4(C)[C@H]3[C@@H](O)C[C@@]21C | -6.54%
C[C@H](CCC(=O)O)[C@H]1CC[C@H]2[C@@H]3C(=O)C[C@@H]4CC(=O)CC[C@]4(C)[C@H]3CC(=O)[C@]12C | 13.3%
CC(C)N=C(N)/N=C(\N)Nc1ccc(Cl)cc1 | -11%
C[C@H]1C[C@H]2[C@@H]3CCC4=CC(=O)C=C[C@]4(C)[C@@]3(Cl)[C@@H](O)C[C@]2(C)[C@@]1(O)C(=O)CO | -6.95%
O=C(COc1ccc(Cl)cc1)N1CCN(Cc2ccc3c(c2)OCO3)CC1 | 15.3%
CC(C)(C(=O)c1cccnc1)c1cccnc1 | -2.38%
CC1(C)O[C@@H]2C[C@H]3[C@@H]4C[C@H](F)C5=CC(=O)CC[C@]5(C)[C@H]4[C@@H](O)C[C@]3(C)[C@]2(C(=O)CO)O1 | 16.2%
COc1c2occc2c(OC)c2c(=O)cc(C)oc12 | 4.03% and 8.21%
CCC(C(=O)OCCN(CC)CC)c1ccccc1 (configuration not stated) | -83.4% (active)
C[C@H](O)C(=O)Nc1c(I)c(C(=O)NC(CO)CO)c(I)c(C(=O)NC(CO)CO)c1I | 3.52%
CC(CCc1ccccc1)NCC(O)c1ccc(O)c(C(N)=O)c1 (configuration not stated) | 9.12%
NCCc1ccn[nH]1 | -6.22%
O=C(OCCOCCO)c1ccccc1Nc1cccc(C(F)(F)F)c1 | -18%
CCN1CCC[C@H]1CNC(=O)c1c(OC)ccc(Br)c1OC | -26.9%
CC(=O)O[C@]1(C(C)=O)CC[C@H]2[C@@H]3C[C@H](C)C4=CC(=O)CC[C@]4(C)[C@H]3CC[C@@]21C | 6.28%
CCN(CCCc1ccccc1)CCCc1ccccc1 | -87% (active)
COc1c(C)c2c(c(O)c1C/C=C(\C)CCC(=O)O)C(=O)OC2 | -1.42%
